A short description of assay [1]: anti-His antibody binders, primary screen, artefact control for SMM control protein annotation, biochemical, small-molecule microarray, 635 nm fluorescence (AID 1128).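 Also: score merges feature fluorescence with signal-to-noise for each printed compound spot.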 The following applies: anti-His Alexa647 antibody binding, higher = more signal.
Assay [2] deals with Human papillomavirus type 1a E7 protein (residues 1-88). In words: HPV1a E7 small-molecule binders, primary screen, biochemical, small-molecule microarray, residues 1-88, 635 nm (AID 1129). Conditions: small-molecule microarray binding, fluorescence 635 nm; higher = more signal.
In assay [3] the target is Focal adhesion kinase 1 (Homo sapiens) (UniProt Q05397). As to the kind of experiment: small-molecule microarray binders of FAK, primary screen, biochemical, 635/667 nm fluorescence, BSA, DTT (AID 1130).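 Also: composite of spot emission at 667 nm and signal to noise over triplicate slides.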 The following applies: PTK2 binding, 635 nm fluorescence, higher = more signal.
Assay [4] has as its system Fibrinogen (Alexa647-labelled). In words: fibrinogen binders on compound microarrays, profiling panel, artefact control for SMM control-protein annotation, biochemical, small-molecule microarray, 635/667 nm fluorescence (AID 1131).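 Also: z-score merges 667 nm fluorescence with per-spot signal-to-noise over triplicate slides.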 The following applies: fibrinogen-A647 binding fluorescence, higher = more signal.
Assay [5] has as its target Follistatin (Homo sapiens) (UniProt P19883). As to the kind of experiment: follistatin binders on small-molecule microarrays, primary screen, biochemical, small-molecule microarray, 635/667 nm fluorescence (AID 1132). The following applies: FST binding, 635 nm fluorescence, higher = more signal.
Assay [6] addresses Fibroblast growth factor 2 (Homo sapiens) (UniProt P09038). As to the kind of experiment: FGF2 binders on small-molecule microarrays, primary screen, biochemical, small-molecule microarray, 635/667 nm fluorescence (AID 1133). Conditions: small-molecule microarray binding, FGF2, fluorescence 635/667; higher = more signal.
Assay [7] in a line: mitochondrial membrane potential change in A549 cells, profiling panel, cell-based, JC-1 fluorescence, basal, 24 h, 100 nL (AID 1138).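 Also: A549 lung adenocarcinoma cells under basal conditions with no added stimulus; test concentration not given here.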 The following applies: higher = more signal.
Another assay relates to Lefty1. In words: Lefty1 binders on small-molecule microarrays, primary screen, biochemical, small-molecule microarray, 635/667 nm fluorescence (AID 1139). The following applies: small-molecule microarray binding, fluorescence 635/667; higher = more signal.
Assay [8] concerns wheat germ agglutinin (Triticum aestivum), Alexa647-labelled. In words: wheat germ agglutinin binders on compound microarrays, profiling panel, artefact control for SMM control-protein annotation, biochemical, small-molecule microarray, 635/667 nm fluorescence (AID 1140).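 Also: score merges 667 nm feature emission with signal to noise over triplicate slides.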 Conditions: WGA-A647 binding, 635 nm fluorescence, higher = more signal.
For assay [9], the target named is Luciferin 4-monooxygenase (Photinus pyralis) (UniProt P08659). As to the kind of experiment: firefly luciferase enzyme inhibitors, primary screen, biochemical, luminescence, purified enzyme, 2006 set (AID 1141).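 Also: cell-free assay with purified firefly luciferase at 100 ng per well in PBS; test concentration not given here.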 Conditions: SteadyGlo luminescence, 30 min, higher = more signal, called active from +8 up or from −8 down.

Active and inactive are the calls of the source.

Focal adhesion kinase 1 (Homo sapiens), sequence (Q05397 whole entry, looked up): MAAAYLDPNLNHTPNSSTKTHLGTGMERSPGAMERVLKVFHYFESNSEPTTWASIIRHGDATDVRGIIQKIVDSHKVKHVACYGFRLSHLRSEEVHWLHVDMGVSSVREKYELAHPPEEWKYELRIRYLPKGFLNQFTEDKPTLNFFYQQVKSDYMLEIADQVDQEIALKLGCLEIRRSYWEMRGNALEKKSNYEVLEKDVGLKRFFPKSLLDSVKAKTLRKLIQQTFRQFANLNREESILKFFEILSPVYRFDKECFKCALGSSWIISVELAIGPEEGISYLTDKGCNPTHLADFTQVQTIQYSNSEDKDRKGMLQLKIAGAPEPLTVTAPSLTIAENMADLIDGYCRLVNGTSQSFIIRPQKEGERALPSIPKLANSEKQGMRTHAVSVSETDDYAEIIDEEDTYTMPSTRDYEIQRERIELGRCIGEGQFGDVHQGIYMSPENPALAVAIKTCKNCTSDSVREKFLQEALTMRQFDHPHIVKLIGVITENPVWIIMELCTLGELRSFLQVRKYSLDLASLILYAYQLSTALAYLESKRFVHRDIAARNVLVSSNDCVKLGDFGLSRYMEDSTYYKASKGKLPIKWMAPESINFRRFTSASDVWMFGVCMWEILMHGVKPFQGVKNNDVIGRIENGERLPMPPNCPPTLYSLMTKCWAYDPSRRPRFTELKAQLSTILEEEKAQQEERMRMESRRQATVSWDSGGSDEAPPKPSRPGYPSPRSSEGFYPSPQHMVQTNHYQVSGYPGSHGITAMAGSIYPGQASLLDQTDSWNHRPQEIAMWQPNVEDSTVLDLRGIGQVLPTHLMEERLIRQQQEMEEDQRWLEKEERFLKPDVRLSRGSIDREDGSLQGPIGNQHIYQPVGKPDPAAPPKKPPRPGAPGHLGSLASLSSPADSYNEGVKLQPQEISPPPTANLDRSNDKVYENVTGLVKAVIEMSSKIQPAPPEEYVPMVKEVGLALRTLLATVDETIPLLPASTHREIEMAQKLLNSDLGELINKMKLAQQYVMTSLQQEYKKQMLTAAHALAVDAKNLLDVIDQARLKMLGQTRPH
Follistatin (Homo sapiens), sequence (P19883 whole entry, looked up): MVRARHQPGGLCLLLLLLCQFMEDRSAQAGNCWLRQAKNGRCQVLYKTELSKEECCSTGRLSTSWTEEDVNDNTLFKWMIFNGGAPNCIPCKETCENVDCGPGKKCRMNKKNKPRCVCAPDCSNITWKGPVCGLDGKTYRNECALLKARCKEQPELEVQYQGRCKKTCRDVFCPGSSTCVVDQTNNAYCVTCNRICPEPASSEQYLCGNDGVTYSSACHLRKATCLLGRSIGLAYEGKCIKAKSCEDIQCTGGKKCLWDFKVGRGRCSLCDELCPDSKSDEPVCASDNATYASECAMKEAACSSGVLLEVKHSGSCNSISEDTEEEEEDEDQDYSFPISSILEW
Fibroblast growth factor 2 (Homo sapiens), sequence (P09038 whole entry, looked up): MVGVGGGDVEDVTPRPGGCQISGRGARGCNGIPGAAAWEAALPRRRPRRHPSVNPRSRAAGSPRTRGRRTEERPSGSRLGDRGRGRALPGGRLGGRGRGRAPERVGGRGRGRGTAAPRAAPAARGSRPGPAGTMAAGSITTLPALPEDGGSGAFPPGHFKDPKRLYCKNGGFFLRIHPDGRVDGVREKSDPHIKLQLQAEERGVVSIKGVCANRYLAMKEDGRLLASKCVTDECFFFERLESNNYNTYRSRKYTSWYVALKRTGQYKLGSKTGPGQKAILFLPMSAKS
Luciferin 4-monooxygenase (Photinus pyralis), sequence (P08659 whole entry, looked up): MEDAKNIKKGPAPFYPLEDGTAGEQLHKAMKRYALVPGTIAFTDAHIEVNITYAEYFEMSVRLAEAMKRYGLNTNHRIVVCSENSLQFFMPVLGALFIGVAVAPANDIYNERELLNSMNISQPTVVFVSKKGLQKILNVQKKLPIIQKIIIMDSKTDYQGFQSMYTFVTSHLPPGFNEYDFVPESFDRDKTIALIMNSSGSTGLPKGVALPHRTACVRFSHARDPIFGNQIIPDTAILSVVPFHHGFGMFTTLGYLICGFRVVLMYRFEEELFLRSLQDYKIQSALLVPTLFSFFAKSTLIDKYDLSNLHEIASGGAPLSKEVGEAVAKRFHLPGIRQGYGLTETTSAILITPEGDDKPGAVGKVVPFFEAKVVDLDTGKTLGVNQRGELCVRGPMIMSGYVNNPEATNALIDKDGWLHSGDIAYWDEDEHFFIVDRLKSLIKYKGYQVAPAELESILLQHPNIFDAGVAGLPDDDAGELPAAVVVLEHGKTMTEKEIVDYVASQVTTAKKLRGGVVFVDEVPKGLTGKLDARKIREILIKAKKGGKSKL

As to `COCCOC(=O)N1C(=O)[C@@]2(c3cc(C#Cc4ccc(OC)cc4)ccc31)[C@H](C(=O)N1CCN(c3ncccn3)CC1)[C@H]1C(=O)O[C@H](c3ccccc3)[C@H](c3ccccc3)N1[C@@H]2c1ccccc1OCCO`, the composite z-score in assay [1] is 2.03; in assay [2], 1.14; in assay [3], 0.364; in assay [4] it was -0.118; in assay [5], 0.579; in assay [6] it was 0.238. In addition, the composite z-score was determined as 0.305 in the assay on Lefty1 and 0.701 in assay [8]. For the same compound, the z-score in assay [7] is -0.94; in assay [9], 0.223 (inactive).
Regarding `COCCOC(=O)N1C(=O)[C@@]2(c3ccccc31)[C@H](C(=O)N1CCN(c3ncccn3)CC1)[C@H]1C(=O)O[C@H](c3ccccc3)[C@H](c3ccccc3)N1[C@@H]2c1ccc(OCCO)cc1`, the composite z-score in assay [1] was found to be 2.77; in [2], 1.21; in assay [3] it was 2.12; in assay [4], 0.967; in assay [5], 1.23; in assay [6], 0.891. Further, the composite z-score was found to be 0.612 in the assay with Lefty1 and 0.965 in assay [8]. Besides, the z-score in assay [7] is -0.587; in assay [9] it was -1.3 (inactive).
Consider `C=C[C@H](COC(C)=O)NS(=O)(=O)c1ccc(Br)cc1`, for which the composite z-score in [1] is 0.207; in [2] it was -0.575; in assay [3] it was -0.0533; in assay [4], 0.382; in assay [5], 1.27; in assay [6], -0.0651. The results for the composite z-score (with Lefty1; in [8]) were 0.17 and 0.146, respectively. The z-score was 0.695 in [7] and -0.503 (inactive) in assay [9].
`CCOC(=O)C1=CC[C@@H](c2ccc([N+](=O)[O-])cc2)N(S(=O)(=O)c2ccc(C)cc2)[C@H]1c1ccccc1`: the composite z-score amounted to 1.89 in [1]; 1.21 in assay [2]; 0.471 in [3]; 0.979 in [4]; 1.01 in [5]; 0.554 in [6]. The results for the composite z-score (in the assay with Lefty1; in assay [8]) were 0.969 and 0.695, respectively. In addition, the z-score is 1.26 in assay [7] and 1.94 (inactive) in [9].
For the compound `O=C1O[C@@H](c2ccccc2)[C@@H](c2ccccc2)N2[C@@H](c3ccc(O)cc3)[C@]3(C(=O)Nc4ccc(C#CCCO)cc43)[C@@H](C(=O)NC[C@H](O)c3ccccc3)[C@H]12`, the composite z-score is 0.206 in assay [1]; -0.386 in assay [2]; -0.141 in [3]; -1.38 in assay [4]; -0.162 in [5]; -1.11 in assay [6]. Further, the composite z-score in the assay on Lefty1 was 0.0328; in [8], 1.12. Besides, the z-score in assay [7] is -1.57; in assay [9] it was 0.411 (inactive).
`O=C1OC[C@@H](c2ccccc2)N2CC(/C=C/c3ccccc3)=CC12` (stereo not given in full): the composite z-score is -0.206 in assay [1]; 0.725 in assay [2]; -0.542 in [3]; -0.593 in [4]; -1.29 in assay [5]; -1.45 in [6]. The composite z-score in the assay with Lefty1 was -1.58; in assay [8], -0.408. Besides, the z-score in [7] is 0.0121; in assay [9] it was 0.0761 (inactive).
For the compound `C=CCOC(=O)[C@@H]1[C@H]2C(=O)O[C@H](c3ccccc3)[C@H](c3ccccc3)N2[C@H](c2ccc(OCCOC(=O)[C@H]3C[C@H]4C(=O)N[C@@H](CCCCN(C)C)C(=O)N4[C@H]3c3cccc(OCCO)c3)cc2)[C@@]12C(=O)Nc1ccc(I)cc12`, the composite z-score in [1] amounted to 2.94; in [2], 1.17; in assay [3], 0.319; in assay [4], 0.758; in assay [5], 1.48; in assay [6], 1.59. In addition, the composite z-score in the assay with Lefty1 came out at 1.49; in assay [8], 0.768. Further, the z-score in [7] is -0.717; in [9] it was -0.517 (inactive).
On to `NC(=O)N1C(=O)C2C(C1=O)C1C=C(c3ccc(CO)cc3)C2C(C2CC2)N1Cc1sc2ccccc2c1Cl` (stereo not given), for which the composite z-score in assay [1] was 2.42; in assay [2] it was 1.13; in assay [3], -0.159; in assay [4] it was 0.985; in [5] it was 0.855; in assay [6], 1.62. In addition, the composite z-score is 1.16 in the assay with Lefty1 and 1.12 in assay [8]. Also, the values for the z-score in [7] and in [9] were 1.46 and -2.36 (inactive), respectively.
As to `O=C(N1CCCCC1)[C@@]1(Cc2ccccc2)COC(c2ccc(OCCCO)cc2)=N1`, the composite z-score came out at 1.85 in assay [1]; 1.2 in assay [2]; 0.195 in assay [3]; 0.96 in assay [4]; 0.475 in assay [5]; 1.3 in assay [6]. For the same compound, the composite z-score in the assay with Lefty1 was -0.211; in assay [8], 1.12. In addition, the z-score was 1.22 in assay [7] and -0.117 (inactive) in assay [9].
With `C=CC1c2cc(O)c(OC)cc2CCN1Cc1sc2ccccc2c1Cl` (stereo not given), the composite z-score was 0.13 in [1]; 0.696 in [2]; -0.025 in assay [3]; 0.863 in assay [4]; 1.28 in [5]; -0.416 in [6]. In addition, the results for the composite z-score (in the assay on Lefty1; in [8]) were 0.188 and 0.983, respectively. Moreover, the z-score in assay [7] is -0.68; in assay [9], -0.707 (inactive).
On to `COCCOC(=O)N1C(=O)[C@@]2(c3cc(C#Cc4ccc(OC)cc4)ccc31)[C@H](C(=O)N1CCCCCCC1)[C@H]1C(=O)O[C@H](c3ccccc3)[C@H](c3ccccc3)N1[C@@H]2c1ccc(O)cc1`, for which the composite z-score in assay [1] was -0.0844; in assay [2], 1.12; in [3], 0.277; in assay [4], 0.205; in assay [5] it was 1.38; in [6], 0.541. Further, the composite z-score with Lefty1 is 1.04; in assay [8] it was 0.351. In addition, the values for the z-score in [7] and in [9] were -1.42 and -0.0524 (inactive), respectively.
`COC(=O)[C@@]1(Cc2ccc(OC)cc2)[C@H]2c3cc(C(=O)N(C)C)n(CCc4c[nH]c5ccc(O)cc45)c3C[C@H]2CN1C(=O)c1ccccc1`: the composite z-score was 0.548 in assay [1]; 1.21 in assay [2]; 1.36 in [3]; 0.979 in [4]; 1.01 in assay [5]; -0.218 in assay [6]. Besides, the values for the composite z-score (in the assay with Lefty1; in assay [8]) were -0.737 and 1.28, respectively. In addition, the figures for the z-score in [7] and in [9] were 0.74 and 1.18 (inactive), respectively.
Take `CC1CC/C=C\[C@H]2OC34C=CCN(C(C)C)C(=O)[C@H]3N(CCCCCO)C(=O)[C@@H]4C2C(=O)O1` (stereo not given in full): the composite z-score in [1] is -1.07; in assay [2], -1.71; in assay [3] it was -0.6; in assay [4] it was -1.29; in assay [5], -0.985; in assay [6], -1.17. In addition, the values for the composite z-score (with Lefty1; in [8]) were -1.42 and -0.892, respectively. For the same compound, the z-score in [7] is 1.68; in [9], -1.39 (inactive).
With `COc1ccc([Si](C)(C)[C@H]2[C@H](CC(=O)N3Cc4ccccc4C[C@H]3CO)O[C@@]3(C(=O)N(Cc4cccc(N5CCCCC5=O)c4)c4ccccc43)[C@@H]2C)cc1`, the composite z-score in assay [1] is 1.57; in assay [2], 0.307; in assay [3], 0.566; in assay [4], 0.378; in [5] it was 1.3; in [6], 1.58. Further, the composite z-score with Lefty1 turned out to be 1.53; in assay [8], 0.292. Further, the results for the z-score in [7] and in assay [9] were 0.925 and -0.0418 (inactive), respectively.
Take `COc1cc(CO)cc(I)c1O[C@H]1C=C(C(=O)NCCO)C[C@@H](N(Cc2ccc(F)cc2)C(=O)C2CCCO2)[C@@H]1O` (stereo not given in full): the composite z-score in assay [1] was found to be 0.608; in assay [2] it was 0.317; in assay [3] it was 0.079; in assay [4], 0.247; in [5], 0.34; in assay [6], 0.47. The composite z-score in the assay on Lefty1 is -0.0522; in [8], 0.517. Besides, the z-score was 1.46 in assay [7] and -0.951 (inactive) in assay [9].
In the case of `COCCOC(=O)N1C(=O)[C@@]2(c3ccccc31)[C@H](c1ccc(OCCO)cc1)N1[C@H](c3ccccc3)[C@H](c3ccccc3)OC(=O)[C@H]1[C@@H]2C(=O)Nc1nc2ccccc2s1`, the composite z-score in assay [1] came out at 1.6; in assay [2], 1.2; in assay [3] it was 0.72; in [4] it was 0.942; in assay [5], 1.24; in [6], 1.05. Also, the composite z-score in the assay with Lefty1 is 0.518; in assay [8], 0.433. For the same compound, the z-score in [7] was -2.22; in assay [9], -2.98 (inactive).

Source of the values: PubChem BioAssay.
